Measurements: PubChem BioAssay AID2751 (The Scripps Research Institute Molecular Screening Center, 2010)
Hit rate of the full screen: of about 320,000 compounds, about 2,200 (0.69%) were called active. No stated cut-off is given here; in the data, active means inhibition above about 43%; inactive means the rest. The list comes from a sample in which actives are over-represented; it also holds similar structures and randomly drawn compounds.

What follows are compounds tested against Prolyl endopeptidase-like (Homo sapiens) (UniProt Q4J6C6) (assay: human PREPL activity-probe blockers – biochemical, fluorescence polarization, primary screen (AID 2751;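 further: 0% = enzyme with DMSO and 100% = wells lacking enzyme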)). Conditions: recombinant PREPL, fluorescence polarization activity-based probe; at 5.96 µM; hits give high values.
Chain of Prolyl endopeptidase-like (Homo sapiens) (Q4J6C6 whole entry, looked up): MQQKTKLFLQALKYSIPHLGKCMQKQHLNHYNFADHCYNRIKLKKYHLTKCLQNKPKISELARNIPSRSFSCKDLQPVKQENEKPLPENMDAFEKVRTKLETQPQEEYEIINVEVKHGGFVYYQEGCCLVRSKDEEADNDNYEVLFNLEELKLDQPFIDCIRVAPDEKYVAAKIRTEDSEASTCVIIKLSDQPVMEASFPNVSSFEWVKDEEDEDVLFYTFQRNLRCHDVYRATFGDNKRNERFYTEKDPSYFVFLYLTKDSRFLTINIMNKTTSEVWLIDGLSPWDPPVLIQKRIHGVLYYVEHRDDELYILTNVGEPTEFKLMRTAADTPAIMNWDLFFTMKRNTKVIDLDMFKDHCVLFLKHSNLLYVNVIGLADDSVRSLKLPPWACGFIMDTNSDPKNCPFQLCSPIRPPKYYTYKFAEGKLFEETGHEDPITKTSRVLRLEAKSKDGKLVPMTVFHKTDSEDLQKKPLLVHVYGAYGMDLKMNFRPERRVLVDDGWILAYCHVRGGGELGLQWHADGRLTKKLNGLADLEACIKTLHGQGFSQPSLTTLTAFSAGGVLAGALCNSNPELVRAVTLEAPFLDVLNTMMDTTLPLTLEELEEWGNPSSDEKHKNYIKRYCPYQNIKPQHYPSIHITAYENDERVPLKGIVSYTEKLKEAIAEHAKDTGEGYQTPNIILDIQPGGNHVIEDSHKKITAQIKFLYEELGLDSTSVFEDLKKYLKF

inhibition, active:
CC(C)(C)Nc1nc(-c2ccccn2)nc2ccccc12 47.1%
O=C(OCC1O[C@@H](OC(=O)c2cc(O)c(O)c(O)c2)[C@@H](OC(=O)c2cc(O)c(O)c(O)c2)[C@@H](OC(=O)c2cc(O)c(O)c(O)c2)[C@@H]1OC(=O)c1cc(O)c(O)c(O)c1)c1cc(O)c(O)c(O)c1 (stereo partly specified) 87.5%
CC(=O)Nc1ccc(S(=O)(=O)Nc2ccc(N3CCCCC3)cc2)cc1 59.6%
CNCC[C@H](Oc1ccc(C(F)(F)F)cc1)c1ccccc1 59%
CCOc1ccc2nc(N3CCCN(C(=O)Nc4ccccc4C)CC3)c(C#N)cc2c1 43.6%
Oc1c(CN2CCN(c3ccc(F)cc3)CC2)cc(Cl)c2cccnc12 53.5%
CCN1C(=O)c2cccc3c(N)ccc1c23 45.6%
CN1CCN(c2ccc(NC(=O)COc3ccc(Cl)cc3Cl)cc2)CC1 54.8%
COc1ccc(NC(C)=O)cc1NC(=O)CN1CCN(C2c3ccccc3-c3ccccc32)CC1 43.8%
CCN1C(=O)/C(=C\N2CCN(c3ccccc3)CC2)SC1=S 49.4%
O=C(NCc1ccccn1)c1ccc2nc(-c3ccco3)c(-c3ccco3)nc2c1 46.4%
CCC(CO)Oc1cc(NCc2ccccc2)c2ncn(C3CCCC3)c2c1 (stereo unspecified) 43.8%
Cc1ccc(NS(=O)(=O)c2ccc(N/N=C/c3ccccc3OCC(=O)O)c([N+](=O)[O-])c2)c(C)c1 49.9%
Cc1ccccc1OCC(=O)Nc1ccc(N2CCN(C(=O)C(C)C)CC2)c(Cl)c1 49.4%
Cc1ccc(Nc2ccccc2N)cc1 47.5%
Nc1c(C(=O)c2cccs2)sc2nsc(SCCN3CCCCC3)c12 48.1%
Oc1c(CN2CCCC2)cc(COCc2ccccc2)c2cccnc12 63.8%
CC[C@@H](C)[C@@H]1CN([C@@H](C)CN2CCC[C@H]2CN2C(N)=NC[C@H]2C(C)C)C(=N)N1CCc1ccc(Cl)c(Cl)c1 63.3%
COc1ccc2cc(C(=O)C3CCCN(C(=O)c4sc(C)nc4C)C3)ccc2c1 (stereo unspecified) 47.9%
Cc1ccc(N2CCN(C3=NC(=O)/C(=C\c4cccs4)S3)CC2)cc1 53%

inhibition, inactive:
COc1ccc(C(=O)C2CCCN(C(=O)c3cnsn3)C2)c(C)c1 (stereo unspecified) 13.4%
CC(C)C[C@H](CO)Nc1nc(N(C)c2cccc(Cl)c2)c2ncn(C(C)C)c2n1 12.1%
O=C(Nc1ccc2c(c1)OCCO2)C1CCCC1 0.16%
COc1ccc(/C=C(\NC(=O)c2ccc(OCC(C)C)cc2)C(=O)OCc2ccco2)cc1 -0.54%
CCCC(C(=O)NCc1ccco1)N(C(=O)CNS(=O)(=O)c1ccccc1)C1CCCC1 (stereo unspecified) -3.85%
O=C(CN(C(=O)c1csnn1)c1ccc(Br)cc1)NC1CCCC1 5.56%
CN(C)c1nccc(NCc2ccccc2)c1C#N 3.08%
O=C(NCc1ccccc1Cl)C1CCC(CNc2c(N3CCCCC3)c(=O)c2=O)CC1 (stereo unspecified) 0.19%
COc1cc(C)cc(CN2CCC(Cc3ccccc3)CC2)c1O -5.3%
CCOc1ccc(N2C(=O)/C(=C/c3ccc(C)o3)N(C)C2=S)cc1 6.35%
CCOc1ccccc1C1CC(c2ccccc2)Nc2nc(N)nn21 (stereo unspecified) 5.16%
O=C(c1cccc(F)c1)N1CCN(c2ccc([N+](=O)[O-])c(N3CCCCC3)c2)CC1 16.6%
Cc1ccc(C(C)NC(=O)Cn2nc(C)c([N+](=O)[O-])c2C)cc1 (stereo unspecified) 11.6%
NC(=O)CSc1c[nH]c2ccccc12 7.6%
CN(NS(=O)(=O)c1cccs1)c1ncc(C(F)(F)F)cc1Cl -0.65%
O=C(CCCCCN1C(=O)c2cccc3cccc(c23)C1=O)NCc1ccco1 5.95%
CC(C)Cc1nc(N2CCOCC2)c(C#N)c2c1CCC2 2.59%
Cn1c(CCN2CCCC2)nc2cc(NS(=O)(=O)c3ccccc3)ccc21 -19%
NC[C@H](Cc1ccccc1)NCCc1cc(C(F)(F)F)cc(C(F)(F)F)c1 -11.6%
CCNC(=O)N(CC)C[C@H]1N[C@@](CC)(C(=O)OC)[C@H]2C(=O)N(Cc3ccccc3)C(=O)[C@@H]12 2.12%
CC(CNc1ccc([N+](=O)[O-])cc1)NC(=O)c1ccccc1Br (stereo unspecified) 4.76%
c1ccc2c(NCC3CCCO3)nc(-c3ccncc3)nc2c1 (stereo unspecified) 5.66%
COc1ccccc1C(=O)NCc1nnc(SC(C)C(=O)Nc2nccs2)n1C (stereo unspecified) -8.82%
CC(OC(=O)c1ccc(S(=O)(=O)N2CCOCC2)cc1)c1ccccc1 (stereo unspecified) -0.7%
Cn1c(CC2Sc3ccccc3NC2=O)nnc1SCC(=O)c1ccc(Cl)cc1 (stereo unspecified) -2.92%
O=C1NC(Cc2ccc(O)cc2)c2nc3ccc(Cl)cc3c(=O)n2-c2ccccc21 (stereo unspecified) 12.8%
CCN(C(=O)COC(=O)C1CCN(S(=O)(=O)c2ccc(C)c(C)c2)CC1)C1CCS(=O)(=O)C1 (stereo unspecified) 16.8%
CC(NC(=O)COC(=O)Cn1cc(C(F)(F)F)ccc1=O)c1ccccc1 (stereo unspecified) 4.36%
Cc1ccccc1OCC(=O)Nc1ccc2c(c1)ncn2C 8.18%
COc1ccc(CC(=O)N[C@@H](CCSC)c2nc3ccccc3[nH]2)cc1 5.96%
Cc1ccc(C)c(NC(=O)C2Cc3ccccc3CN2C(=O)OCc2ccccc2)c1 (stereo unspecified) -31.7%
O=C(c1cncc(Br)c1)N1CCN(c2ccc([N+](=O)[O-])cc2)CC1 17.6%
O=C(C1CCCN1S(=O)(=O)c1ccc(Br)cc1)N1CCOCC1 (stereo unspecified) 12.8%
COc1ccc2c(c1)CCNC2Cc1ccc(OC)c(O)c1 (stereo unspecified) 11.1%
CN(CC(=O)Nc1ccc(Cl)c(C(F)(F)F)c1)C(=O)CCC(=O)c1ccccc1 1.31%
O=C(Cn1cnc2ccccc2c1=O)NNC(=O)c1ccccc1F 9.97%
Cc1ccc(C)c(OCC(=O)N2CCN(C(=O)c3ccco3)CC2)c1 1.04%
O=C1CSc2ccc(C(=O)NCc3ccccn3)cc2N1 4.19%
O=S(=O)(c1ccccc1)N1CN(Cc2ccc(F)cc2)c2nc3ccccc3nc21 -7.37%
Clc1cccc(CN2COc3c(cc(Cl)c4cccnc34)C2)c1 2.86%
O=C(c1cc2cc(F)ccc2[nH]1)N1CCN(c2ccc(F)cc2)CC1 18.5%
CCN(CC)CCn1c2c(c(SCC(=O)Nc3ccc(C(C)C)cc3)nc1=O)CCC2 23.1%
COC(=O)[C@]1(CC(C)C)N[C@H](c2ccc(SC3CCCCC3)cc2)[C@@H]2C(=O)N(C)C(=O)[C@@H]21 2.32%
COc1ccc(/C(O)=C2/C(=O)C(=O)N(CC3CCCO3)C2c2ccc(OC)c(OC)c2)cc1 (stereo unspecified) 1.2%
Cc1nn(CC(=O)Nc2ccc3c(c2)nc(CN2CCCCC2)n3C)c(=O)c2ccccc12 1.33%
Cc1snc(SCc2c(F)cccc2Cl)c1C#N 10%
O=C(COC(=O)c1ccc(Cl)nc1)NCc1ccc2c(c1)OCO2 8.45%
CCOc1ccccc1C1CC(c2ccc(Cl)cc2)Nc2nc(N)nn21 (stereo unspecified) 24.3%
COc1ccccc1OCC(=O)Nc1c2c(nn1-c1ccc(F)cc1)CS(=O)(=O)C2 -4.94%
OC(COc1ccc(F)cc1Cl)CN1CCc2ccccc2C1 (stereo unspecified) 3.81%
Cc1ccc(Nc2nc(Cl)c(C=O)s2)cc1 -3.94%
CN(C(=O)CC1C(=O)NCCN1Cc1ccc2ccccc2c1)C1CCOCC1 (stereo unspecified) 15.8%
O=S(=O)(O)CCN1CCOCC1 25.7%
COc1ccc(CCNC(=O)CN(c2ccccc2)S(C)(=O)=O)cc1 11.1%
O=C(CN1CCOCC1)Nc1c2c(nc3c1CCC3)CCC2 -8.04%
CCN1C(=O)/C(=C\N2CCN(c3cccc(Cl)c3)CC2)SC1=S 23.1%
COP1(=O)C[C@@H](O)[C@@H](O)[C@@H](COCc2ccccc2)O1 (stereo partly specified) -5.04%
O=C(c1ccccc1Oc1ccccc1)N1CCN(c2ccc(F)cc2)CC1 -29.3%
CC(C)n1c(CN2CCN(Cc3ccccc3)CC2)nc2ccccc21 -13.9%
COc1ccc2nc(N3CCCC(O)C3)c(C#N)cc2c1 (stereo unspecified) 19.4%
COc1ccc(/C=N/N=C/c2c[nH]c(=O)c(C#N)c2Nc2ccccc2)cc1 5.21%
Cc1cccc(N2CCN(C(C)C(=O)N3CCc4ccccc43)CC2)c1C (stereo unspecified) 18.7%
CCN(CC(=O)Nc1c(F)cccc1F)C(=O)c1cnc(C)cn1 3.72%
Cc1ccc(C(=O)NNC(=O)CSc2nnc3ccccn23)cc1 -1.75%
O=C(c1ccc(F)cc1)N1CCC(C(=O)N2CCN(S(=O)(=O)c3ccccc3Br)CC2)CC1 5.69%
O=C(NCc1cccnc1)c1ccc(CS(=O)(=O)c2ccc(Br)cc2)o1 -17%
Cc1ncn(C23CC4CC(CC(O)(C4)C2)C3)n1 3.85%
CCC(CO)Oc1cc(NC(=O)c2ccc(Cl)cc2)c2ncn(C(C)C)c2c1 (stereo unspecified) 13%
Cc1cc(Nc2ccccc2)n(C(=O)c2ccc(N)cc2)n1 32.7%
O=C(NC1CCCC1)C(=O)c1c[nH]c2ccccc12 9.2%
C=C(C)CNC(=S)N/N=C/c1ccccc1OCC(=O)O -3.72%
Cc1ccc(Cl)c(OCC(=O)N(C)CC(=O)Nc2ccc(N3CCOCC3)cc2)c1 -6.09%
CC1CCC2(CC1)NC(=O)N(Cc1nnc(-c3cccs3)o1)C2=O (stereo unspecified) 11.6%
CC(CC(=O)N1CCN(c2ccccc2)CC1)c1ccccc1 (stereo unspecified) -0.94%
CCOC(=O)N1CCN(S(=O)(=O)c2ccc(-n3cnnn3)cc2)CC1 -0.87%
Cc1ccc(/C=N/NC(=O)c2cc3ccccc3cc2O)o1 13.4%
